From PubChem BioAssay AID1879 (The Scripps Research Institute Molecular Screening Center, 2009)
The other results are listed elsewhere or left out. A number with no mark means an inactive call. Activity calls are given as the source filed them. No stated cut-off is given here; in the data, active means inhibition above about 13%; inactive means the rest.

System: SARS coronavirus 3C-like protease (3CLpro)
Test: SARS 3CLpro inhibition, confirmation assay, retest, confirmation, biochemical (AID 1879)
Conditions: QFRET protease activity assay, at 6 µM, active compounds read high

In the case of `COC(=O)c1cc(NC(=O)Cc2ccccc2[N+](=O)[O-])ccc1Cl`, the inhibition is reported as 15% (active).

`O=C(NCc1ccccc1)c1ccc(S(=O)(=O)Nc2cccc(C(F)(F)F)c2)cc1` gave an inhibition of 7.75%.

`Cc1ccc(OCC(=O)Nc2ccc(C(=O)O)cc2NC(=O)COc2ccc(C)c(C)c2)cc1C` was tested, and the inhibition was 8.89%.

In the case of `CCCCNC(=O)N(O)C1N(/N=C/c2ccc(N(C)C)cc2)C(=S)SC1(C)C` (centres undefined), the inhibition is reported as -0.44%.

With `CCC(C)(C)NC(=O)C(c1ccc(O)cc1)N(C(=O)Cn1nnc2ccccc21)c1ccc(NC(C)=O)cc1` (centres undefined) the inhibition was 25.6% (active).

`CN1CCN(CC(=O)Nc2cccc([N+](=O)[O-])c2)CC1` showed an inhibition of 1.01%.

For `CC(C)c1ccc(N(C(=O)c2ccco2)C(C(=O)NC2CCCC2)c2cccnc2)cc1` (centres undefined), the inhibition was 47.8% (active).

`C=C(C)COc1ccc(-c2n[nH]c(C)c2-c2ccccc2)c(O)c1` was tested, and the inhibition was 5.95%.

`COC(=O)COc1cccc2c(=O)n(CC(=O)NCc3ccccc3)ccc12` gave an inhibition of 5.39%.

`O=C(O)c1ccc(NC(=O)c2cn(-c3ccccc3)nc2-c2ccc(Cl)cc2)cc1` was tested, and the inhibition was 6.65%.

With `Cc1cccc2c1N(CCOc1ccccc1)C(=O)C2=O` the inhibition was 19.1% (active).

In the case of `O=C1C(=O)N(CC2COc3ccccc3O2)c2ccccc21` (centres undefined), the inhibition is reported as 23.1% (active).

`C[C@@]12C(=O)N(c3cccc(Br)c3)C(=O)N1[C@H](c1ccc(Cl)cc1)[C@@H]1C(=O)N(C3CCCCC3)C(=O)[C@@H]12` was tested, and the inhibition was 15.9% (active).

`Cc1ccc(C(=O)NCCN2CCOCC2)cc1C` was tested, and the inhibition was 0.81%.

`Cc1cccc(C(=O)Nc2nnc(Cc3c[nH]c4ccccc34)s2)c1` gave an inhibition of 5.81%.

In the case of `CC(=O)c1cc(-c2ccccc2)[nH]c1N1CCCC1`, the inhibition is reported as 22.5% (active).

`O=C(c1cc(=O)c2ccccc2o1)N1CCN(c2ccccc2)CC1` was tested, and the inhibition was 12.2%.

In the case of `COc1ccccc1N(C(=O)Cn1nnc2ccccc21)C(C(=O)NCc1ccco1)c1ccc(C)o1` (centres undefined), the inhibition is reported as 26.2% (active).

With `O=Cc1cn(Cc2ccccc2)nc1-c1cccnc1` the inhibition was 47.9% (active).
